Test results from PubChem BioAssay AID504339 (National Center for Advancing Translational Sciences (NCATS), 2011).
Where “and” joins values, the source holds several entries; their conditions need not be identical. Equal values may be shown once. The campaign covered roughly 390,000 compounds. About 17,000 (4.4%) were called active. About 8% were inconclusive and are not listed. The call rests on the fitted dose curve; in most records, active means well fitted inhibition curve with a large enough effect; inconclusive means small, poorly fitted or top-dose-only effect; inactive means no such curve, though single readings can be large or run the other way. The sample as a whole holds a higher share of actives than the screen did. The source holds several records for some structures; these can differ, active in one and inactive in another.

biological target: Lysine-specific demethylase 4A (Homo sapiens) (UniProt O75164); assay: qHTS Assay for Inhibitors of JMJD2A-Tudor Domain; details: AlphaScreen JMJD2A-Tudor / H3K4me3 peptide binding; series mostly up to 114 µM; activity change, negative = inhibition: at the top concentration; further: nearly all actives have a fitted effect of over 50% in size
On the % scale 0 is the no-effect control and ±100 the full control effect; potency means the concentration at half of the fitted maximal effect.

Chain of Lysine-specific demethylase 4A (Homo sapiens) (O75164 whole entry, looked up, the tested form may be a part): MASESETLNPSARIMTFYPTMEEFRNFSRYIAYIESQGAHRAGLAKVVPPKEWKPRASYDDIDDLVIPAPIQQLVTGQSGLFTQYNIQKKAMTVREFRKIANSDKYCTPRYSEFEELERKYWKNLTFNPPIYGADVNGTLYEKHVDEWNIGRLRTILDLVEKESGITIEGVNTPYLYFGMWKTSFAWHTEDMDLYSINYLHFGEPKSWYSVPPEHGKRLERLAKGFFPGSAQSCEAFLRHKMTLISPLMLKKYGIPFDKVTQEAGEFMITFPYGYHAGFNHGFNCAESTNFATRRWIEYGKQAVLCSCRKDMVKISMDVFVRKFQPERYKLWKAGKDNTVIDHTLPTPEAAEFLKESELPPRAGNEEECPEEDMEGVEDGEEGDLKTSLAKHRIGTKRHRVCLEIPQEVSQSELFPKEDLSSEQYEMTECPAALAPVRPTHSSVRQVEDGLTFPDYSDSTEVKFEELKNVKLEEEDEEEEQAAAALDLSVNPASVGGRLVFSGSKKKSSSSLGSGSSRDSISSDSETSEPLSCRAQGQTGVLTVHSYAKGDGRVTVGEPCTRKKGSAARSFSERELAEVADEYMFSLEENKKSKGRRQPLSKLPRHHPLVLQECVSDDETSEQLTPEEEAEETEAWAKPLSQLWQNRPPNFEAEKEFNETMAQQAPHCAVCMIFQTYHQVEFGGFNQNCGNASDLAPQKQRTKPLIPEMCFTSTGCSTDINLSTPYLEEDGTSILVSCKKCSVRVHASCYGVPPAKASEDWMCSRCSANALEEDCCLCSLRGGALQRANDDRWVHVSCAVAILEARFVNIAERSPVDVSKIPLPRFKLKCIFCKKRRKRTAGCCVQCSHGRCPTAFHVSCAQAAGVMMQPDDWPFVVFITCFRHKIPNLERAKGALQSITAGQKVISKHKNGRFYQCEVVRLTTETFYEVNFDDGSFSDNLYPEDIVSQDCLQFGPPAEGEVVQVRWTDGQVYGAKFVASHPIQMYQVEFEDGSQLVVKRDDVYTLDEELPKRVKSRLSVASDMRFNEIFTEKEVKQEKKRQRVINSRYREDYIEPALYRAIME

SMILES	Potency	activity change, negative = inhibition
COc1ccc(-n2cnc3cc(NCc4ccco4)ccc32)cc1	50.1 µM (active)	
CCOC(=O)COc1nc(C)cc(C(F)(F)F)c1C#N		-18.1% (inactive)
CC(C)n1c(=S)[nH]c2cc(C(F)(F)F)ccc21		-16.9% (inactive)
COc1ccc(-c2nn3c(-c4ccc(OC)cc4)nnc3c3ccccc23)cc1		5.15% (inactive)
CCOc1cccc(CC(=O)N2CCc3c([nH]c4ccccc34)C2c2ccc(OC)cc2)c1OCC (stereo unspecified)		-31.5% (inactive)
O=C1C[C@@H](c2ccc3ccccc3c2)N1S(=O)(=O)c1ccccc1[N+](=O)[O-]		-23.4% (inactive)
CSc1nc(Nc2ccc(F)cc2)cc(-c2ccccc2)n1		43.4% (inactive)
O=C(NC1CCN(Cc2ccccc2)CC1)c1ccc(Cn2c(=O)c3ccccc3n(Cc3cccc(F)c3)c2=O)cc1		-18.1% (inactive)
CN(C)C(=O)CSc1n[nH]c(-c2ccco2)n1		-8.42% (inactive)
COc1ccc(OC)c(CNC(=O)Cn2nc(C)c3c(C)n(-c4ccc(C)cc4)nc3c2=O)c1	35.5 µM (active)	
COC(=O)c1ccc(NCc2cc(O)ccc2O)cc1	5.62 µM (active)	
Cc1nnc(SCC(=O)NCc2ccccc2Cl)c2nn(-c3ccccc3)c(C)c12		-5.86% (inactive)
NC(=O)c1c(Nc2nc3c(F)cccc3s2)sc2c1CCCC2		-32.5% (inactive)
Cc1ccc(F)cc1NC(=O)CCSc1nc(-c2ccco2)cc(C(F)(F)F)n1		-14.1% (inactive)
COc1ccc(OC)c(NC(=O)CSc2nc3ccccc3nc2N2CCCCC2)c1		-8.59% (inactive)
CCCCN1C(=O)/C(=C/C=C2/C=Cc3ccccc3N2CC)SC1=S		-28.7% (inactive)
C=C(C)C(=O)Nc1cccc(C2=NOC3(C2)C[C@H](C(N)=O)N(C(=O)C(c2ccccc2)c2ccccc2)C3)c1 (stereo partly specified)	11.2 µM (active)	
CSc1nc(-c2ccc(F)cc2)nc2c1Cc1c(CO)cnc(C)c1O2		-15% (inactive)
C=CCn1c(SCC(=O)NC23CC4CC(CC(C4)C2)C3)nc(O)cc1=O		-12.3% (inactive)
COc1cccc(NC(=O)CN(C)C(=O)/C=C/c2cn(-c3ccccc3)nc2-c2cccs2)c1		-21.9% (inactive)
CCc1ccccc1NC(=O)c1ccc2nc(CCc3ccccc3)oc2c1		-6.71% (inactive)
CCN(CC)S(=O)(=O)c1ccc(C(=O)N=c2sc3cccc(OC)c3n2C)cc1		7.09% (inactive)

SMILES	Potency	activity change, negative = inhibition
CC(C)S(=O)(=O)c1oc(-c2ccc(F)cc2)nc1S(=O)(=O)c1ccc(F)cc1		-11.1% (inactive)
COc1ccc(S(=O)(=O)c2c(Nc3ccc(C)cc3)sc(C(=O)c3ccc(C)cc3)c2N)cc1		-18.2% (inactive)
CCOc1ccc(NC(=O)Nc2cc(C)on2)cc1		-0.741% (inactive)
OC(COCc1ccco1)CN1CCN(c2ccccc2)CC1 (stereo unspecified)	2.51 µM (active)	
Cn1c(SCc2nc3ccccc3s2)nnc1-c1ccc2c(c1)OCO2	31.6 µM (active)	
CCOc1cc(C(=O)Nc2nnc3n2CCS3)cc(OCC)c1OCC		-10.6% (inactive)
CC(C)C(=O)Nc1nc2c(s1)CC(C(C)(C)C)CC2 (stereo unspecified)		4.64% (inactive)
O=C(CCn1c(=O)c2sccc2n(Cc2ccc(F)cc2)c1=O)NCc1ccc2c(c1)OCO2		-1.02% (inactive)
Nn1c(SCC(=O)Nc2nccs2)nnc1-c1ccco1		-21.4% (inactive)
CNC(=O)[C@]1(C(F)(F)F)C[C@H](CCc2ccccc2)CCCO1		-17.2% (inactive)
Cc1cccc(C2CC(=O)Oc3c2c(=O)n(C)c2ccccc32)c1 (stereo unspecified)		-23.5% (inactive)
Cc1ccc2nc(-c3ccc(C)c(NC(=O)Cc4ccccc4)c3)oc2c1		-4.58% (inactive)
COc1ccc(CNCCCNCc2ccc(OC)c(OC)c2)cc1OC		-8.97% (inactive)
CCOC(=O)c1cccc(NC(=O)Cn2cnc3nc4c(cc3c2=O)CCCC4)c1		-1.92% (inactive)
COc1ccc(-n2c(=O)c3ccccc3n(Cc3ccccc3Cl)c2=O)cc1		-5.46% (inactive)
O=C(c1cc(-c2ccc(F)cc2)on1)N1CCN(c2ccc(F)cc2)CC1	inactive and 28.2 µM (active)	
COc1ccc(CC(=O)N/N=C(\C)c2ccccn2)cc1	89.1 µM (active)	
Cc1onc(-c2ccccc2Cl)c1C(=O)N(Cc1ccc(N(C)C)cc1)C(C)C	39.8 µM (active)	
CC(Sc1nnc2c(n1)C1CCC2(C)C1(C)C)C(=O)Nc1ccccc1 (stereo unspecified)		-11.3% (inactive)
C=CCn1c(C23CC4CC(CC(C4)C2)C3)n[nH]c1=S	11.2 µM (active)	
Cc1ccc(Nc2ccc3cc(S(=O)(=O)N4CCCCC4)ccc3n2)cc1F		48.7% (inactive)
CC1CCCCN1S(=O)(=O)CCNC(=O)c1ccccc1 (stereo unspecified)		-2.72% (inactive)

SMILES	Potency	activity change, negative = inhibition
Cn1c(=O)c2c(n3c4ccccc4nc13)NC(=O)CC2c1cccc(Cl)c1 (stereo unspecified)		-14.3% (inactive)
COC(=O)c1ccc(NC(=O)C23CC4CC(C2)CC(n2cnc(Cl)n2)(C4)C3)cc1	56.2 µM (active)	
CCC(=O)Nc1c(C(=O)N2CCN(c3ccc(F)cc3)CC2)oc2ccccc12		-26.9% (inactive)
CCCn1c2ccccc2c2cnn(CC(=O)NCCCOC(C)C)c(=O)c21		-8.91% (inactive)
Cc1ccc(CN2CCC(CNC(=O)c3cnn(-c4ccc(C)cc4)c3C3CCN(C(=O)OC(C)(C)C)CC3)CC2)cc1		-28.8% (inactive)
CCn1c(SCC(=O)NC2CC2)nnc1-c1ccncc1		-4.14% (inactive)
O=c1cc(-c2ccccc2)n2c(SCc3ccccc3)nnc2[nH]1		-11.4% (inactive)
Cc1ccc2cccc(NC(=O)c3ccc(OC(C)C)cc3)c2n1		-1.99% (inactive)
COc1cccc(CNC(=O)Cc2csc3nc(-c4ccccc4)cn23)c1		-22.7% (inactive)
CC1=C(C(=O)OCc2ccc(C)cc2)C(c2ccccc2Cl)CC(=O)N1 (stereo unspecified)		-19.2% (inactive)
O=C(NC1CC(=O)N(c2ccc(F)cc2)C1)c1cccs1 (stereo unspecified)		1.62% (inactive)
COc1ccc(S(=O)(=O)N2CCN(c3ccc(F)cc3)CC2)cc1-c1noc(C)n1		-15.1% (inactive)
Cc1nn(Cc2ccc(F)cc2)c(C)c1NC(=O)c1cc(CC(C)C)on1		-9.56% (inactive)
Cc1cc2c(cc1C)NC1(C[C@H]3CCC(=O)N4CC[C@@H](C1)[C@@H]34)C(=NC(C)(C)CC(C)(C)C)N2 (stereo partly specified)	15.8 µM (active)	
Cc1ccc(Cn2c(=O)n(-c3ccc(C)cc3)c(=O)c3c2c2cc(C)ccc2n3C)cc1		-17.2% (inactive)
CCOc1ccc(CCNC(=O)c2csc3c2CCCCC3)cc1		-11.6% (inactive)
Cc1cc(C)c(NC(=O)CSc2nc3nccnc3c(=O)n2CCc2c[nH]c3ccccc23)c(C)c1		-1.32% (inactive)
CCc1ccc(NC2Nc3cc(C)nn3S2)cc1 (stereo unspecified)	22.4 µM (active)	
CCOc1cc(C(=O)O)ccc1OCCOc1ccccc1		-10.9% (inactive)
COc1cccc(CNCc2c(C(=O)O)n(Cc3ccc(C)cc3)c3cc(C)ccc23)c1OC		-27.8% (inactive)
COc1ccc(CCC(=O)NCCc2csc(-c3ccc(Cl)cc3)n2)cc1		-11.2% (inactive)
CCCCNC(=O)C1CCC(=O)N1CCc1ccccc1 (stereo unspecified)		-11.4% (inactive)
